According to the supplement of paper PMC10849652:
Targets with a hit are over-represented here; the source holds about 7,900 in all. About 0.6% of all pairs of compound and target were hits. A number with no mark means an inactive call.

Key:
Assay in all cases: log2 fold change, soluble protein after heating vs DMSO (PISA); higher = thermal stabilisation; K562 cells, 10 uM, 30 min; active = over 0.2 and 3.5 SD of the protein, either way, in both replicates (recomputed)
[1] = compound: COC1=CC=C(C=C1)CN2C=CC3=C2C=C(C=C3)C(=O)NO
Procedure, shortened: (§1)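 For each measurement, 10 μM compound was applied for 30 min to K562 cells at 2×10^6 cells/mL. Aliquots were heated for 3 min across 48°C-58°C, pooled, and extracted in PBS with 0.5% NP-40 at 4°C; the supernatant after 21,000xg for 90 min was soluble protein. This was quantified by TMTpro 16plex LC-MS/MS with channel sums equalised, and thermal stability was reported relative to control samples from duplicates, on a log2 fold-change scale.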

filanesib = compound: CON(C)C(=O)N1N=C(c2cc(F)ccc2F)S[C@@]1(CCCN)c1ccccc1 [filanesib]
Procedure, shortened: as §1

zotarolimus = compound: CO[C@H]1C[C@@H]2CC[C@@H](C)[C@@](O)(O2)C(=O)C(=O)N2CCCC[C@H]2C(=O)O[C@H]([C@H](C)C[C@@H]2CC[C@H](n3cnnn3)[C@H](OC)C2)CC(=O)[C@H](C)/C=C(\C)[C@@H](O)[C@@H](OC)C(=O)[C@H](C)C[C@H](C)/C=C/C=C/C=C/1C [zotarolimus]
Procedure, shortened: as §1

idasanutlin = compound: COc1cc(C(=O)O)ccc1NC(=O)[C@@H]1N[C@@H](CC(C)(C)C)[C@](C#N)(c2ccc(Cl)cc2F)[C@H]1c1cccc(Cl)c1F [idasanutlin]
Procedure, shortened: as §1

alisertib = compound: COc1cc(Nc2ncc3c(n2)-c2ccc(Cl)cc2C(c2c(F)cccc2OC)=NC3)ccc1C(=O)O [alisertib]
Procedure, shortened: as §1

[2] = compound: COc1cc2nc(-c3cc(F)ccc3O)nc(N[C@@H]3CNC[C@H]3C(C)(C)O)c2cc1OC
Procedure, shortened: as §1

gefitinib = compound: COc1cc2ncnc(Nc3ccc(F)c(Cl)c3)c2cc1OCCCN1CCOCC1 [gefitinib]
Procedure, shortened: as §1

[3] = compound: COc1cccc2cc(-c3nc([C@H]4CC[C@H](C(=O)O)CC4)n4ncnc(N)c34)[nH]c12
Procedure, shortened: as §1

lapatinib = compound: CS(=O)(=O)CCNCc1ccc(-c2ccc3ncnc(Nc4ccc(OCc5cccc(F)c5)c(Cl)c4)c3c2)o1 [lapatinib]
Procedure, shortened: as §1

pictilisib = compound: CS(=O)(=O)N1CCN(Cc2cc3nc(-c4cccc5[nH]ncc45)nc(N4CCOCC4)c3s2)CC1 [pictilisib]
Procedure, shortened: as §1

[4] = compound: CS(=O)(=O)c1ccc(-c2cnc(N)c(C(=O)Nc3ccccc3)n2)cc1
Procedure, shortened: as §1

crizotinib = compound: C[C@@H](Oc1cc(-c2cnn(C3CCNCC3)c2)cnc1N)c1c(Cl)ccc(F)c1Cl [crizotinib]
Procedure, shortened: as §1

[5] = compound: C[C@@H]1COCCN1C2=NC(=NC(=C2)C3(CC3)S(=O)(=O)C)C4=C5C=CNC5=CC=C4
Procedure, shortened: as §1

[6] = compound: C[C@H](C1=CC=C(C=C1)C(=O)NC2=C3C=CNC3=NC=C2)N
Procedure, shortened: as §1

duvelisib = compound: C[C@H](Nc1ncnc2nc[nH]c12)c1cc2cccc(Cl)c2c(=O)n1-c1ccccc1 [duvelisib]
Procedure, shortened: as §1

gandotinib = compound: Cc1cc(Nc2cc(CN3CCOCC3)c3nc(C)c(Cc4ccc(Cl)cc4F)n3n2)n[nH]1 [gandotinib]
Procedure, shortened: as §1

tozasertib = compound: Cc1cc(Nc2cc(N3CCN(C)CC3)nc(Sc3ccc(NC(=O)C4CC4)cc3)n2)n[nH]1 [tozasertib]
Procedure, shortened: as §1

[7] = compound: Cc1cc(SCc2sc(-c3ccc(C(F)(F)F)cc3)nc2C)ccc1OCC(=O)O
Procedure, shortened: as §1

doramapimod = compound: Cc1ccc(-n2nc(C(C)(C)C)cc2NC(=O)Nc2ccc(OCCN3CCOCC3)c3ccccc23)cc1 [doramapimod]
Procedure, shortened: as §1

ispinesib = compound: Cc1ccc(C(=O)N(CCCN)[C@@H](c2nc3cc(Cl)ccc3c(=O)n2Cc2ccccc2)C(C)C)cc1 [ispinesib]
Procedure, shortened: as §1

UBE2S (UniProt Q16763)
UniProt Q16763, sequence (Q16763 whole entry, looked up): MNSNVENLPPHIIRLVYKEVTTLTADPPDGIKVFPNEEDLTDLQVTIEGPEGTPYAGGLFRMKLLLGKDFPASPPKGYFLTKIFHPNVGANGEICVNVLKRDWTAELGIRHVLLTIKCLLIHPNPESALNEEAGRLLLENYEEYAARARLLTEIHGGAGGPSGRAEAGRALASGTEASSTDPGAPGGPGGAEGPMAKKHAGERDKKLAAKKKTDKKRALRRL
log2 fold change [1]: 0.003 | log2 fold change (filanesib): 0.01 | log2 fold change (zotarolimus): 0.045 | log2 fold change (idasanutlin): -0.05 | log2 fold change (alisertib): 0.015 | log2 fold change [2]: 0.053 | log2 fold change (gefitinib): -0.009 | log2 fold change [3]: 0.001 | log2 fold change (lapatinib): -0.035 | log2 fold change (pictilisib): 0.058 | log2 fold change [4]: 0.014 | log2 fold change (crizotinib): 0.079 | log2 fold change [5]: 0.003 | log2 fold change [6]: -0.067 | log2 fold change (duvelisib): 0.042 | log2 fold change (gandotinib): -0.015 | log2 fold change (tozasertib): 0.025 | log2 fold change [7]: 0.002 | log2 fold change (doramapimod): 0.024 | log2 fold change (ispinesib): 0.1

VPS33B (UniProt Q9H267)
UniProt Q9H267, sequence (Q9H267 whole entry, looked up): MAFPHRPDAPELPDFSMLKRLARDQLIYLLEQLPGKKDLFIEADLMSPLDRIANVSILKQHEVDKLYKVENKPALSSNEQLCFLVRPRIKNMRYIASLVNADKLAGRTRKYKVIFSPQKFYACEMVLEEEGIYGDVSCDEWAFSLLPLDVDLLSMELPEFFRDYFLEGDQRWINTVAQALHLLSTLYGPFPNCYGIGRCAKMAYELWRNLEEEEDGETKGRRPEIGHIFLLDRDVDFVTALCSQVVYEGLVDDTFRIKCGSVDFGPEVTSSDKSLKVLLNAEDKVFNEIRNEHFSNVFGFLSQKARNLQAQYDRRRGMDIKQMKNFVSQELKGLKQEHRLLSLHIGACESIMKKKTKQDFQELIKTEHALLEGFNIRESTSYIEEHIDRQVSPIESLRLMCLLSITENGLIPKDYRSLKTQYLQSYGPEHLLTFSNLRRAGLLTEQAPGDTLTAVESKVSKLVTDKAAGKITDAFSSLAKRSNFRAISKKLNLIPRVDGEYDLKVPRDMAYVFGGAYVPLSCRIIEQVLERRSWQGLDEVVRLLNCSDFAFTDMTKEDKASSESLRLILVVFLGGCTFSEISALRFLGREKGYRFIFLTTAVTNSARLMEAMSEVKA
log2 fold change [1]: 0.027 | log2 fold change (filanesib): 0.011 | log2 fold change (zotarolimus): 0.026 | log2 fold change (idasanutlin): -0.036 | log2 fold change (alisertib): -0.116 | log2 fold change [2]: -0.046 | log2 fold change (gefitinib): 0.118 | log2 fold change [3]: -0.147 | log2 fold change (lapatinib): 0.011 | log2 fold change (pictilisib): -0.035 | log2 fold change [4]: 0.05 | log2 fold change (crizotinib): -0.182 | log2 fold change [5]: -0.022 | log2 fold change [6]: 0.063 | log2 fold change (duvelisib): -0.004 | log2 fold change (gandotinib): -0.114 | log2 fold change (tozasertib): 0.012 | log2 fold change [7]: 0.085 | log2 fold change (doramapimod): -0.01 | log2 fold change (ispinesib): -0.149

UTP14A (UniProt Q9BVJ6)
UniProt Q9BVJ6, sequence (Q9BVJ6 whole entry, looked up): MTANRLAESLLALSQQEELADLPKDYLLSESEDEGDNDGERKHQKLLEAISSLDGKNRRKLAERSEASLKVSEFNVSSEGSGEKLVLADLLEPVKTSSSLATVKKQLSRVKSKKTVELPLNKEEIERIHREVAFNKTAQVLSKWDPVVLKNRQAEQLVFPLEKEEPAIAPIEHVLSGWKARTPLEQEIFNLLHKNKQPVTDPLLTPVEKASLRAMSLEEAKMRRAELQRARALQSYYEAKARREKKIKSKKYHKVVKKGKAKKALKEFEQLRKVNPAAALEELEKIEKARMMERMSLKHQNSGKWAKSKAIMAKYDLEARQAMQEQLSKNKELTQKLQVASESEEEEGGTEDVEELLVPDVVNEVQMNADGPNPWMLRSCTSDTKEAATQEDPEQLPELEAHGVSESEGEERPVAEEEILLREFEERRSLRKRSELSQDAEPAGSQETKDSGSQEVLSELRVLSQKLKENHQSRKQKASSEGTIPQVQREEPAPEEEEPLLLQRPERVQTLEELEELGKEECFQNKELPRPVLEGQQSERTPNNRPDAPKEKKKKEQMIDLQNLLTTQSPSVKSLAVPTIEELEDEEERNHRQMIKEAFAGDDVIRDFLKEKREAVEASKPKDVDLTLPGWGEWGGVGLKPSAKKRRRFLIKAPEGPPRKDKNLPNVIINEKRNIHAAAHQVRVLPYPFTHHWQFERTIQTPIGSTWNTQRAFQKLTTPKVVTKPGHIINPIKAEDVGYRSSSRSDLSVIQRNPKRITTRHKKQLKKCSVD
log2 fold change [1]: -0.114 | log2 fold change (filanesib): 0.336 | log2 fold change (zotarolimus): -0.022 | log2 fold change (idasanutlin): 0.161 | log2 fold change (alisertib): -0.077 | log2 fold change [2]: -0.111 | log2 fold change (gefitinib): -0.062 | log2 fold change [3]: -0.138 | log2 fold change (lapatinib): 0.156 | log2 fold change (pictilisib): -0.174 | log2 fold change [4]: -0.059 | log2 fold change (crizotinib): -0.035 | log2 fold change [5]: -0.382 | log2 fold change [6]: 0.274 | log2 fold change (duvelisib): -0.128 | log2 fold change (gandotinib): 0.151 | log2 fold change (tozasertib): 0.05 | log2 fold change [7]: 0.065 | log2 fold change (doramapimod): 0.172 | log2 fold change (ispinesib): -0.171

WDR41 (UniProt Q9HAD4)
UniProt Q9HAD4, sequence (Q9HAD4 whole entry, looked up): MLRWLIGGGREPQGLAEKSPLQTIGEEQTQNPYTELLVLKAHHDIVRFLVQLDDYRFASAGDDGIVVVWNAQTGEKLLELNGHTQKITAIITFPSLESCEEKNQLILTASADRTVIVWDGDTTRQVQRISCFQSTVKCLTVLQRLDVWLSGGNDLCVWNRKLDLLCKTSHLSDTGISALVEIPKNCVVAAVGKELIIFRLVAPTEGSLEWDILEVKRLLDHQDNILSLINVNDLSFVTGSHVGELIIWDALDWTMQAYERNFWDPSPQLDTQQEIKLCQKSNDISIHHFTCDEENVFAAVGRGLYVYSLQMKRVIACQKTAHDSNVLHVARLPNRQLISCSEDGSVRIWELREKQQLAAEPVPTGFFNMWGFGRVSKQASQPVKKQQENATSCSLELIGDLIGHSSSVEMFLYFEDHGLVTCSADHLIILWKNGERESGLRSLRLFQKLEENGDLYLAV
log2 fold change [1]: 0.025 | log2 fold change (filanesib): -0.154 | log2 fold change (zotarolimus): -0.007 | log2 fold change (idasanutlin): -0.031 | log2 fold change (alisertib): -0.072 | log2 fold change [2]: -0.254 | log2 fold change (gefitinib): -0.002 | log2 fold change [3]: 0.014 | log2 fold change (lapatinib): 0.049 | log2 fold change (pictilisib): -0.056 | log2 fold change [4]: 0.01 | log2 fold change (crizotinib): -0.093 | log2 fold change [5]: -0.064 | log2 fold change [6]: -0.064 | log2 fold change (duvelisib): 0.013 | log2 fold change (gandotinib): -0.035 | log2 fold change (tozasertib): -0.002 | log2 fold change [7]: -0.02 | log2 fold change (doramapimod): -0.042 | log2 fold change (ispinesib): -0.172

VARS2, A0A0G2JL52
log2 fold change [1]: 0.061 | log2 fold change (filanesib): -0.078 | log2 fold change (zotarolimus): 0.001 | log2 fold change (idasanutlin): -0.04 | log2 fold change (alisertib): -0.01 | log2 fold change [2]: -0.017 | log2 fold change (gefitinib): -0.009 | log2 fold change [3]: 0.064 | log2 fold change (lapatinib): 0.022 | log2 fold change (pictilisib): 0.024 | log2 fold change [4]: 0.004 | log2 fold change (crizotinib): 0 | log2 fold change [5]: 0.06 | log2 fold change [6]: 0.018 | log2 fold change (duvelisib): 0.012 | log2 fold change (gandotinib): -0.061 | log2 fold change (tozasertib): -0.034 | log2 fold change [7]: 0.025 | log2 fold change (doramapimod): 0.048 | log2 fold change (ispinesib): -0.244 (active)

TNFAIP8 isoform 4 (UniProt O95379)
UniProt O95379, sequence (O95379 whole entry, looked up): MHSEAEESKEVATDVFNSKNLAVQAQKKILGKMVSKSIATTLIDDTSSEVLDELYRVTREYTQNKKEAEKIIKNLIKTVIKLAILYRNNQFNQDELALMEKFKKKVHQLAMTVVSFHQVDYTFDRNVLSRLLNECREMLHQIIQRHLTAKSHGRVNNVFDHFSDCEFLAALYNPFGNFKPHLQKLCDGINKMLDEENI
log2 fold change [1]: 0.027 | log2 fold change (filanesib): -0.015 | log2 fold change (zotarolimus): 0.085 | log2 fold change (idasanutlin): -0.055 | log2 fold change (alisertib): -0.01 | log2 fold change [2]: 0.046 | log2 fold change (gefitinib): 0.028 | log2 fold change [3]: 0.041 | log2 fold change (lapatinib): 0.065 | log2 fold change (pictilisib): -0.027 | log2 fold change [4]: 0.005 | log2 fold change (crizotinib): 0 | log2 fold change [5]: 0.122 | log2 fold change [6]: -0.099 | log2 fold change (duvelisib): 0.019 | log2 fold change (gandotinib): -0.073 | log2 fold change (tozasertib): -0.076 | log2 fold change [7]: -0.046 | log2 fold change (doramapimod): -0.016 | log2 fold change (ispinesib): -0.046

TRAPPC11 (UniProt Q7Z392)
UniProt Q7Z392, sequence (Q7Z392 whole entry, looked up): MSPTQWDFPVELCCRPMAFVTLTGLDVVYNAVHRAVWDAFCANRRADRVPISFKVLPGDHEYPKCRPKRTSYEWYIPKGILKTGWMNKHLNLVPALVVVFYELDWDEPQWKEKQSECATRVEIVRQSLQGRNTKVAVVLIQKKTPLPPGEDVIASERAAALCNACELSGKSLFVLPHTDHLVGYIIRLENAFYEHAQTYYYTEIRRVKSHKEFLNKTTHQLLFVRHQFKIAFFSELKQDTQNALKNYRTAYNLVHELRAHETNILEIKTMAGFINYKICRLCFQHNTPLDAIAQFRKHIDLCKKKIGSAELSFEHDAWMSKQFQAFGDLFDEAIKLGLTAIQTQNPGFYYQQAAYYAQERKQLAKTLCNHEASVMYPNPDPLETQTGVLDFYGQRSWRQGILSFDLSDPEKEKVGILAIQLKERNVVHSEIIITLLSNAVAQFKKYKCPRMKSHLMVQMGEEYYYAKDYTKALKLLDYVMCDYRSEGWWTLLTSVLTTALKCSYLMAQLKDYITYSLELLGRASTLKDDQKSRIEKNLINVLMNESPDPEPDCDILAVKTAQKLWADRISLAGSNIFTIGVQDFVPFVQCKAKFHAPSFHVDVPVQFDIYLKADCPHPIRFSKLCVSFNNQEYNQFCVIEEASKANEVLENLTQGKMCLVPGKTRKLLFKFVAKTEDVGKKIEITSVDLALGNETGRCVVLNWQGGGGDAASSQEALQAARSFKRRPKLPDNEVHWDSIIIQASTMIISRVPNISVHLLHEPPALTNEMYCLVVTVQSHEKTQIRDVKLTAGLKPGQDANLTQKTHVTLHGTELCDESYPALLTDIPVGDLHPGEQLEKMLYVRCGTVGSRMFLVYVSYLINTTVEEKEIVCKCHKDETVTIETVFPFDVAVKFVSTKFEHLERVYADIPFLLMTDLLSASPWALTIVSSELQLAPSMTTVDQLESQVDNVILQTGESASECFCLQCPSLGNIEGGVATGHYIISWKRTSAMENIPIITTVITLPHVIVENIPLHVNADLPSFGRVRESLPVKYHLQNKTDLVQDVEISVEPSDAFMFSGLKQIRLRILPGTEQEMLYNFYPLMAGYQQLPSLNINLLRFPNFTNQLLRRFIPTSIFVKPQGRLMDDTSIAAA
log2 fold change [1]: 0.015 | log2 fold change (filanesib): -0.018 | log2 fold change (zotarolimus): 0.024 | log2 fold change (idasanutlin): -0.039 | log2 fold change (alisertib): -0.052 | log2 fold change [2]: -0.03 | log2 fold change (gefitinib): -0.012 | log2 fold change [3]: -0.019 | log2 fold change (lapatinib): -0.014 | log2 fold change (pictilisib): 0.042 | log2 fold change [4]: -0.004 | log2 fold change (crizotinib): 0.008 | log2 fold change [5]: 0.051 | log2 fold change [6]: 0.075 | log2 fold change (duvelisib): 0.043 | log2 fold change (gandotinib): -0.047 | log2 fold change (tozasertib): 0.021 | log2 fold change [7]: 0.1 | log2 fold change (doramapimod): 0.028 | log2 fold change (ispinesib): -0.079

TRAPPC13 isoform 5 (UniProt A5PLN9)
UniProt A5PLN9, sequence (A5PLN9 whole entry, looked up): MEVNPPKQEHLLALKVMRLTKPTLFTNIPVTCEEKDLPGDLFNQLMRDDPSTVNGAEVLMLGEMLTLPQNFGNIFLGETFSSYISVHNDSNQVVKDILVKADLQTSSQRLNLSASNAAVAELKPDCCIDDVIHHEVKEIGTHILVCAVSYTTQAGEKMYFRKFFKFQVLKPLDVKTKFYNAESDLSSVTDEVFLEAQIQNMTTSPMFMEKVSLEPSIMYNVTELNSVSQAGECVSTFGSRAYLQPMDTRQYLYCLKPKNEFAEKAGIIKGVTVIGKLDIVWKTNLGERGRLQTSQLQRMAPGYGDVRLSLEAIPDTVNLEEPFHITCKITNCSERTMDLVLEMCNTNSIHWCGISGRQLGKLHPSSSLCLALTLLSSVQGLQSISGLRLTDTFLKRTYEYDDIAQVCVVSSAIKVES
log2 fold change [1]: 0.094 | log2 fold change (filanesib): 0.052 | log2 fold change (zotarolimus): 0.045 | log2 fold change (idasanutlin): -0.016 | log2 fold change (alisertib): -0.123 | log2 fold change [2]: 0.009 | log2 fold change (gefitinib): 0.005 | log2 fold change [3]: -0.046 | log2 fold change (lapatinib): 0.116 | log2 fold change (pictilisib): 0.015 | log2 fold change [4]: -0.037 | log2 fold change (crizotinib): -0.054 | log2 fold change [5]: 0.067 | log2 fold change [6]: 0.009 | log2 fold change (duvelisib): 0.02 | log2 fold change (gandotinib): -0.007 | log2 fold change (tozasertib): -0.028 | log2 fold change [7]: 0.087 | log2 fold change (doramapimod): 0.047 | log2 fold change (ispinesib): 0.032

TUBA4A (UniProt P68366)
UniProt P68366, sequence (P68366 whole entry, looked up): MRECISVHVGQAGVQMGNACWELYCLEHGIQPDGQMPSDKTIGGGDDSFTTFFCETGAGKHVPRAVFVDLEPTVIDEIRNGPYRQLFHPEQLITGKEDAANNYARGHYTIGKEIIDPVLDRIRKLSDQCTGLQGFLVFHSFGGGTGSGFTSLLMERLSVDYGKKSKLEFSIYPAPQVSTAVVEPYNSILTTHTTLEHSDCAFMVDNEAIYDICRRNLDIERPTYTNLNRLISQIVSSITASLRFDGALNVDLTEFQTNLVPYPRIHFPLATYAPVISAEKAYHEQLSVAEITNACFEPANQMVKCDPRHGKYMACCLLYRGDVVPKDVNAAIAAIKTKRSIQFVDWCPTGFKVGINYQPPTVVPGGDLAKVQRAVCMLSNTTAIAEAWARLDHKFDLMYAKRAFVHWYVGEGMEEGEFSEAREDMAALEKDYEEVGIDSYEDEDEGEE
log2 fold change [1]: 0.032 | log2 fold change (filanesib): -0.108 | log2 fold change (zotarolimus): 0.044 | log2 fold change (idasanutlin): -0.108 | log2 fold change (alisertib): -0.027 | log2 fold change [2]: -0.043 | log2 fold change (gefitinib): 0.019 | log2 fold change [3]: 0.071 | log2 fold change (lapatinib): 0.04 | log2 fold change (pictilisib): 0.04 | log2 fold change [4]: 0.004 | log2 fold change (crizotinib): -0.11 | log2 fold change [5]: 0.099 | log2 fold change [6]: -0.054 | log2 fold change (duvelisib): 0.329 | log2 fold change (gandotinib): 0.014 | log2 fold change (tozasertib): -0.068 | log2 fold change [7]: 0.208 | log2 fold change (doramapimod): 0.008 | log2 fold change (ispinesib): 0.009
